Data taken from the supplement of paper PMC3334620.
In all, about 33,000 sequences were measured (“E-score (-0.5 to 0.5)”: median about -0.0034, highest 2% from about 0.25 on). Only a selection was taken, and the highest values are over-represented in it overall.

molecular target: T1, Yap3 (UniProt P38749); assay: PBM E-score (8-mer binding enrichment) (E-score (-0.5 to 0.5)); higher = stronger / more preferred TF binding; conditions: protein concentration: 100 nM; construct: GST-full length
T1 sequence: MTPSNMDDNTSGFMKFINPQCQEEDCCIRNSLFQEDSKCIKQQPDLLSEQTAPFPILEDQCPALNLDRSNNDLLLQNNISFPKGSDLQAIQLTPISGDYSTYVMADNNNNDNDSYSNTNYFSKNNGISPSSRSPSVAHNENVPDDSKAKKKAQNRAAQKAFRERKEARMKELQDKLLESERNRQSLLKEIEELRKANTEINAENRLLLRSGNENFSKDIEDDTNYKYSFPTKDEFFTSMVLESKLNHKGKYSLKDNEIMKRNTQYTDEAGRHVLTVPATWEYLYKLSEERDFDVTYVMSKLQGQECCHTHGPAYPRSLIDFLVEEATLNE
Procedure: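 Universal 'all 10-mer' protein binding microarrays (Agilent AMADID 015681) probed with GST-tagged S. cerevisiae TFs (full-length or DBD) made by in vitro transcription/translation (PURExpress), about 100-200 nM. Bound TF was detected with fluorescent anti-GST. Each ungapped 8-mer (which stands for itself and its reverse complement) is scored by the PBM enrichment score (E-score), a modified Wilcoxon-Mann-Whitney statistic from -0.5 to +0.5, computed with the Universal PBM Analysis Suite. Scale: above 0.35 generally sequence-specific binding.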

First: AACTATAC
Second: AACGATAG
The “PBM E-score” value of the first is lower: 0.0711 for the first, 0.116 for the second.

First: AAATATAC
Second: AACTATAT
The “PBM E-score” value of the first is lower: 0.19 for the first, 0.309 for the second.

Going from AACTATAG to AAATATAT, the “PBM E-score” value rises from 0.0554 to 0.285.

Compared with AAAAATAG, AACGATAT is higher in “PBM E-score” value: 0.225 for the first, 0.269 for the second.

Going from AAAAATAT to AACGATAC, the “PBM E-score” value falls from 0.342 to 0.0446.

Compared with AAAAATAC, AAATATAG is lower in “PBM E-score” value: 0.14 for the first, 0.117 for the second.

Compared with AACTCATT, CTCCCTCA is lower in “PBM E-score” value: 0.0581 for the first, -0.122 for the second.

Compared with CCTCAAGG, CTCATTCC is higher in “PBM E-score” value: -0.145 for the first, 0.139 for the second.

Compared with CTGCCCAA, GCCGAATA is higher in “PBM E-score” value: -0.122 for the first, 0.115 for the second.

First: AAACCACC
Second: ATCGACTC
The “PBM E-score” value of the first is higher: 0.0609 for the first, -0.161 for the second.

Compared with AGTAGAAG, AGTCATGG is higher in “PBM E-score” value: 0.0935 for the first, 0.0946 for the second.

First: AGCTTTAA
Second: CCATATGA
The “PBM E-score” value of the first is higher: 0.0942 for the first, 0.00159 for the second.

First: CAGTATGA
Second: AAGTATGA
The “PBM E-score” value of the first is higher: 0.143 for the first, 0.0367 for the second.

Going from GCATATGA to TAATATGA, the “PBM E-score” value rises from 0.214 to 0.297.

Going from TAGTATGA to GAATATGA, the “PBM E-score” value falls from 0.255 to 0.168.

Compared with CAATATGA, TCATATGA is higher in “PBM E-score” value: 0.174 for the first, 0.317 for the second.

Going from AGTTGATC to GACAGGTC, the “PBM E-score” value falls from 0.0597 to -0.226.

Compared with AAGGTTCC, TAAGTATA is higher in “PBM E-score” value: -0.0546 for the first, 0.275 for the second.

Going from CAAGTATA to AAAGTATA, the “PBM E-score” value rises from -0.0229 to 0.235.

First: CCTCGCTC
Second: AGAGAACA
The “PBM E-score” value of the first is lower: 0.0543 for the first, 0.206 for the second.

Compared with GGCCCCCC, CCCACACA is higher in “PBM E-score” value: -0.461 for the first, -0.0183 for the second.

Going from TTAACGAA to ACAACCAG, the “PBM E-score” value falls from 0.179 to 0.0808.

First: ACAACCAT
Second: ACAACCAC
The “PBM E-score” value of the first is higher: 0.334 for the first, 0.0359 for the second.

Compared with CAATTCCA, AAATTCGG is higher in “PBM E-score” value: -0.102 for the first, 0.153 for the second.

First: AATTTCCA
Second: GAATTCCA
The “PBM E-score” value of the first is higher: 0.267 for the first, 0.195 for the second.

Going from GATTTCCA to TATTTCCA, the “PBM E-score” value falls from 0.0257 to 0.00077.

Compared with AAATTCGC, AAATTCCA is higher in “PBM E-score” value: 0.129 for the first, 0.269 for the second.

First: AAATTCGT
Second: GTCTTGAA
The “PBM E-score” value of the first is higher: 0.312 for the first, 0.0256 for the second.

Compared with AAGAACGA, CCAATTGA is lower in “PBM E-score” value: 0.142 for the first, 0.0344 for the second.

First: GAACGCAC
Second: AGAGGTAC
The “PBM E-score” value of the first is higher: 0.0357 for the first, -0.248 for the second.

Compared with AGAGGTAA, AGAGGTAT is higher in “PBM E-score” value: -0.0121 for the first, 0.256 for the second.

First: ATCCGATG
Second: ATTAGACG
The “PBM E-score” value of the first is lower: 0.0814 for the first, 0.104 for the second.

Going from CATGTAAA to AATGTAAG, the “PBM E-score” value rises from 0.0358 to 0.307.

Going from ACTGTAAC to AATGTAAA, the “PBM E-score” value rises from 0.0996 to 0.231.

First: CCTGTAAA
Second: CACGTAAA
The “PBM E-score” value of the first is lower: -0.0789 for the first, -0.0521 for the second.

First: TATGTAAA
Second: TACGTAAA
The “PBM E-score” value of the first is lower: 0.262 for the first, 0.319 for the second.

Compared with GACGTAAA, CATGTAAG is higher in “PBM E-score” value: 0.0343 for the first, 0.155 for the second.

Compared with AATGTAAT, ACTGTAAA is higher in “PBM E-score” value: 0.253 for the first, 0.257 for the second.

First: TAGATGAA
Second: CCGATGTC
The “PBM E-score” value of the first is higher: 0.082 for the first, 0.0178 for the second.

Compared with AATAGCTA, AGTGATCC is lower in “PBM E-score” value: 0.0193 for the first, -0.0505 for the second.

Compared with GGGATCGA, TGCGTAAA is higher in “PBM E-score” value: -0.124 for the first, 0.132 for the second.

Going from CGCGTAAG to AACGTAAT, the “PBM E-score” value rises from 0.158 to 0.353.

First: AACGTAAA
Second: AACGTAAC
The “PBM E-score” value of the first is lower: 0.2 for the first, 0.201 for the second.

Compared with CGCGTAAA, CAAGAAAC is lower in “PBM E-score” value: 0.255 for the first, 0.197 for the second.

Going from TACAACTA to AGCCCACA, the “PBM E-score” value falls from -0.028 to -0.117.

First: AATGGAGG
Second: CATTTTAC
The “PBM E-score” value of the first is lower: -0.119 for the first, 0.332 for the second.

Going from AATTTTAG to AATTTTAC, the “PBM E-score” value rises from 0.107 to 0.258.

Compared with GATTTTAC, AAATTTAT is lower in “PBM E-score” value: 0.161 for the first, 0.144 for the second.

Compared with CATTTTAA, CATTTTAG is lower in “PBM E-score” value: 0.219 for the first, 0.121 for the second.

Compared with AATTTTAT, ATTTTTAC is lower in “PBM E-score” value: 0.266 for the first, 0.0674 for the second.

First: CCTTCTCG
Second: AGGTTTCA
The “PBM E-score” value of the first is lower: -0.134 for the first, 0.0131 for the second.

Compared with GATACTAC, ACGGTAGA is lower in “PBM E-score” value: 0.0824 for the first, -0.0586 for the second.

First: AACTGATT
Second: AACCAGGC
The “PBM E-score” value of the first is lower: -0.0243 for the first, -0.00725 for the second.

Going from CAGTGAAC to CTGGTTGA, the “PBM E-score” value falls from 0.161 to -0.256.

Going from CTTCACTC to AGTATGTG, the “PBM E-score” value rises from 0.0393 to 0.203.

Going from ATTATGCG to ATTATGTG, the “PBM E-score” value falls from 0.297 to 0.291.

Compared with ATTATGCA, GTTATGTA is higher in “PBM E-score” value: 0.0948 for the first, 0.151 for the second.

First: ACTATGTG
Second: ATAATGTC
The “PBM E-score” value of the first is lower: -0.0195 for the first, 0.195 for the second.

Compared with ATTATGCC, ATAATGTA is higher in “PBM E-score” value: 0.119 for the first, 0.292 for the second.

Going from CTAATGTA to ATTATGTC, the “PBM E-score” value rises from 0.148 to 0.198.

Compared with ATTATGTA, CCTGCGCA is lower in “PBM E-score” value: 0.267 for the first, -0.158 for the second.

Going from AAATCACC to AGATCGCG, the “PBM E-score” value falls from 0.235 to 0.0544.

First: GTAGGGAA
Second: ACGTAGTC
The “PBM E-score” value of the first is higher: 0.0975 for the first, -0.262 for the second.

First: CTTATGAA
Second: GTTATGAA
The “PBM E-score” value of the first is lower: 0.0398 for the first, 0.172 for the second.

First: ATTATGAA
Second: ATCGACTA
The “PBM E-score” value of the first is higher: 0.261 for the first, 0.0167 for the second.

First: CATGTGGC
Second: ACAACGCG
The “PBM E-score” value of the first is lower: 0.0138 for the first, 0.0663 for the second.

Compared with CTATTCAC, ATATTCTC is higher in “PBM E-score” value: 0.133 for the first, 0.295 for the second.

Compared with GTATTCAC, CTATTCTC is higher in “PBM E-score” value: 0.113 for the first, 0.134 for the second.

Going from ATATTCAC to ATATTCTA, the “PBM E-score” value falls from 0.254 to 0.175.

First: AGGTTCTG
Second: CCACCATC
The “PBM E-score” value of the first is higher: -0.122 for the first, -0.238 for the second.

Going from GTACAAGA to GACTTACC, the “PBM E-score” value falls from 0.0226 to -0.11.

Compared with CAAAGTCA, AGACAATC is higher in “PBM E-score” value: 0.0697 for the first, 0.129 for the second.

Compared with AGACAATA, AGACAATG is lower in “PBM E-score” value: 0.339 for the first, 0.0142 for the second.

Compared with CTATGGGC, ACCCAGAA is higher in “PBM E-score” value: -0.0642 for the first, 0.158 for the second.

First: CAACCGCA
Second: CAACCGCC
The “PBM E-score” value of the first is higher: 0.00088 for the first, -0.103 for the second.

Compared with CAACCGCG, CATAAGAA is lower in “PBM E-score” value: 0.323 for the first, 0.21 for the second.

Going from AAGTGGAC to AAACGTAT, the “PBM E-score” value rises from -0.033 to 0.145.

First: CTACGTAA
Second: ATTCGTAA
The “PBM E-score” value of the first is lower: 0.135 for the first, 0.292 for the second.

First: GTACGTAA
Second: GTTCGTAA
The “PBM E-score” value of the first is higher: 0.312 for the first, 0.192 for the second.

Going from ACACGTAT to GTACGTAC, the “PBM E-score” value falls from 0.0936 to 0.0261.

First: ATTCGTTA
Second: ATACGTAT
The “PBM E-score” value of the first is lower: 0.25 for the first, 0.296 for the second.

Going from CTTCGTAA to ATTCGTTC, the “PBM E-score” value rises from 0.141 to 0.27.

First: CTTCGTTC
Second: CGGGGTAC
The “PBM E-score” value of the first is higher: 0.0138 for the first, -0.251 for the second.

First: GTGAGCTA
Second: AAATGTGC
The “PBM E-score” value of the first is lower: 0.0321 for the first, 0.197 for the second.

Going from CCACTAAG to ACTAAGTG, the “PBM E-score” value falls from 0.0472 to -0.00977.

Compared with ACAACAGC, ACAGAGAT is lower in “PBM E-score” value: 0.0808 for the first, 0.0805 for the second.
